Screening data as filed in PubChem BioAssay.
aSyn UTR inh – MLPCN primary screen, SNCA 5' untranslated region | 300,000 tested, 0.82% active | inhibition, % (tested at 7.5 µM) | alpha-synuclein 5'UTR reporter, inhibitor activity; in the data active means inhibition above about 60%;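 further: H4 neuroglioblastoma cells stably carrying SNCA 5'UTR luciferase fusion; 0% = DMSO wells and 100% = positive control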
Mdm2 MdmX PPI – disrupts the human Mdm2-MdmX interaction | 330,000 tested, 3% active | AID 485346 | O15151+Q00987 | SaOS-2 split-luciferase Mdm2/MdmX complementation, luminescence | inhibition, % at 8 µM;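 active means inhibition of at least 50% at 8 µM in the primary screen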
CSC inhib – blocks cancer stem cells. cancer stem cell-like cells viability, luminescence. AID 2717. 300,000 tested, 1.1% active. inhibition, % at 7.5 µM; in the data active means inhibition above about 75%; tested in HMLE shEcad cells
Bfl-1 A1 inh – inhibitors of the anti-apoptotic protein A1, read as caspase activation; MEF A1-2A-BIM cells, Caspase-Glo 3/7 luminescence, 3 h; percent of clofoctol response, vehicle zero; caspase activation, % (concentration not given with the values); 330,000 tested, 0.066% active;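 active means over half of replicate activation scores above 10%, or exactly half above 10 with the replicate mean above 10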
Beta cell apopt – beta cell apoptosis inhibition; 300,000 tested, 0.8% active; INS-1E cytokine-induced death, ATP luminescence, 48 h; percent of positive-control rescue, neutral wells zero; protection from apoptosis, % (test concentration not listed);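 active means Every replicate reaches about 75%, or at least half do and their mean reaches it too, limit read from the data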;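 further: 0% = cytokine-treated negative control wells and 100% = positive control rescue; higher means more ATP so stronger rescue from cytokine killing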
The depositor's hits bear a star; / = no result given. Hits are enriched below; roughly 4.1% of the tested compounds scored in any of these assays.

SMILES	aSyn UTR inh	Mdm2 MdmX PPI	CSC inhib	Bfl-1 A1 inh	Beta cell apopt
COc1ccccc1-c1cn[nH]c1-c1ccc(OCc2ccccc2F)cc1O	9	41	93*	0	8
O=C(Nc1ccccc1)c1cn2ccccc2n1	51	9	19	-7	14
CC(/C=N/n1c(-c2cccnc2)n[nH]c1=S)=C\c1ccccc1	16	22	1	0	6
O=C(O)c1ccc(C=C(c2nc3ccccc3s2)c2nc3ccccc3s2)cc1	-32	18	82*	0	-1
COc1ccc(C(c2c[nH]c3ccccc23)c2c[nH]c3ccccc23)cc1O	-41	10	119*	0	6
CN(CC(=O)Nc1ccc(F)c(F)c1F)C(=O)CCCSc1nc2ccccc2[nH]1	13	2	-7	0	0
CCN(c1ccccc1)S(=O)(=O)c1ccc(C(=O)Nc2cc(C)ccn2)cc1	/	14	-2	0	-12
CC(=O)Nc1cc(OC(C)=O)c2nonc2c1OC(C)=O	/	48	106*	-1	-3
O=C(COc1ccccc1-c1ccccc1)N/N=C/c1cccc2ccccc12	75*	32	95*	1	-9
c1csc(CNc2ncnc3sccc23)c1	-59	-7	-1	0	80*
O=S(=O)(c1ccc(Cl)cc1)N1CCN(c2ncnc3sccc23)CC1	/	12	12	-2	83*
COc1ccc(Cl)cc1C(=O)Nc1ccc(NC(C)=O)cc1	-8	1	8	-1	1
NC(=O)NC(=O)C(c1ccccc1)N1CCN(S(=O)(=O)Cc2ccccc2)CC1 (stereo not drawn)	/	21	/	0	0
Cc1ccc2nc(SCC(=O)Nc3ccc(F)cc3F)nc(=O)n2c1	-15	-12	-9	1	/
COc1ccc(/C=C2\SC(=O)N(CCC(=O)Nc3ccccc3)C2=O)cc1OC	82*	50	-5	-1	-2
CCCCCCNC(=O)c1c(O)c2cccc3c2n(c1=O)CCC3	21	-15	21	1	-1
Cc1onc(-c2c(Cl)cccc2Cl)c1C(=O)Nc1nc(C(C)(C)C)cs1	80*	40	/	1	/
C/C(CC(=O)Nc1ccc(Cl)c(C(F)(F)F)c1)=N\NC(=O)c1cc2ccccc2cc1O	-14	25	76*	0	4
Cc1ccc(-c2nc3cc(N)ccc3o2)cc1Br	-54	-126	23	-6	1
CSc1ccccc1OCc1cc(C(=O)N(C)Cc2ccncn2)no1	-81	-55	6	0	7
CN(Cc1ccccc1)C(=O)COC(=O)CCC(=O)c1ccc(F)cc1	/	-5	7	-1	-1
O=S(=O)(c1cc(F)ccc1F)N1CCN(c2ncnc3ccccc23)CC1	/	23	48	-1	104*
O=C(CCC(=O)N1CCN(c2ccccc2F)CC1)N1CCN(c2ccccc2)CC1	7	30	-22	9.4*	1
COc1ccc(Cl)c(Cn2c(NCc3ccco3)nc3c2c(=O)n(C)c(=O)n3C)c1	/	20	2	-1	78*
Cc1cc(C(=O)Nc2cccc(C(=O)O)c2)c(C)o1	-92	1	-7	-9	-14
SMILES	aSyn UTR inh	Mdm2 MdmX PPI	CSC inhib	Bfl-1 A1 inh	Beta cell apopt
CCOc1c(C)cnc2c1c(=O)n(Cc1ccc(Cl)cc1)c(=O)n2C	8	2	1	2	-1
CCN(Cc1ccccc1)C(c1ccccn1)c1nnnn1C(C)(C)CC (stereo not drawn)	15	8	/	0	/
NC(=O)c1sc2nc3c(c(-c4ccc(Cl)cc4)c2c1N)CCCC3	66*	36	-9	0	-3
Cc1ccc(NS(=O)(=O)c2cc(Br)cnc2N)c(Cl)c1	-4	5	25	1	1
COC(=O)[C@H](CC(C)C)N(Cc1ccccc1)S(=O)(=O)N(Cc1ccc(OC)cc1)[C@@H](CC(C)C)C(=O)OC	/	29	10	2	116*
O=C(NCC1CCCO1)c1ccc(N2CCCCC2)c([N+](=O)[O-])c1 (stereo not drawn)	-59	0	-23	0	4
Cc1c(CC(=O)N[C@H](C(=O)O)C(C)C)c(=O)oc2cc3c(cc12)CCC(C)(C)O3	-110	-7	1	2	5
